Common to all, as to assay: NCI-60 one-dose screen, 48 h (100 = growth as untreated, 0 = no growth, -100 = all killed)
The test system of one assay is NCI-H23 lung. The conditions noted are these: 10 µM unless noted.
For the next assay, the system named is HOP-62 NSCLC. The conditions noted are these: 10 µM unless noted.
The next assay deals with NCI-H460 lung. The conditions noted are these: 10 µM unless noted.
For the next assay, the system named is A549/ATCC NSCLC. As to conditions: 10 µM unless noted.
The subject of another assay is K-562 leukemia. The conditions noted are these: 10 µM unless noted.
For the next assay, the system named is RXF 393 renal. The conditions noted are these: 10 µM unless noted.
The next assay concerns SF-295 CNS. As to conditions: 10 µM unless noted.
In the next assay the test system is UACC-257 melanoma. The conditions noted are these: 10 µM unless noted.
The next assay has as its system U251 CNS. The conditions noted are these: 10 µM unless noted.
Another assay deals with LOX IMVI melanoma. The conditions noted are these: 10 µM unless noted.
The test system of the next assay is SK-MEL-28 melanoma. As to conditions: 10 µM unless noted.
The test system of the next assay is SK-MEL-2 melanoma. The conditions noted are these: 10 µM unless noted.
In the next assay the test system is UO-31 renal. As to conditions: 10 µM unless noted.
A further assay deals with TK-10 renal. The conditions noted are these: 10 µM unless noted.
The test system of another assay is HL-60(TB) leukemia. The conditions noted are these: 10 µM unless noted.
In another assay the test system is SR leukemia. As to conditions: 10 µM.
The next assay has as its system OVCAR-4 ovarian. As to conditions: 10 µM unless noted.
For another assay, the system named is BT-549 breast. The conditions noted are these: 10 µM.
Another assay has as its system HCC-2998 colon. As to conditions: 10 µM unless noted.
The subject of the next assay is A498 renal. The conditions noted are these: 10 µM unless noted.

This is part of a sample that, as a whole, favours compounds with a hit. Of some 83,000 tested, about 20% had one in any assay.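 The endpoint reported here, percent growth, reads 100 for growth as untreated, 0 for no net growth and -100 for all cells dead.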 Values without a mark were called inactive. Calls of active or inactive are those of the source. Rule for the calls: active = growth percent below 10; inactive = the rest.

For the compound `Cc1cccc(N(C)c2cccc3c2C(=O)[Se]C3)c1C`, the growth in the assay on NCI-H23 lung is 31.2%; with HOP-62 NSCLC, 18.8%; in the assay on NCI-H460 lung it was 62.8%; in the assay with A549/ATCC NSCLC, 15.8%; with K-562 leukemia it was 48.2%; in the assay with RXF 393 renal, 44.7%. The growth in the assay with SF-295 CNS was 20.7%; in the assay with UACC-257 melanoma, 50.7%; in the assay on U251 CNS, 47%; in the assay with LOX IMVI melanoma, 38.2%; in the assay on SK-MEL-28 melanoma, 75.6%; with SK-MEL-2 melanoma, 62.8%. Further, the growth is 23% with UO-31 renal; 62.8% in the assay on TK-10 renal; -17.1% (active) in the assay on HL-60(TB) leukemia; 4.83% (active) in the assay with SR leukemia; 40.7% in the assay on OVCAR-4 ovarian; 52.4% in the assay with BT-549 breast. The growth with HCC-2998 colon was 47.5%.
For the compound `COc1ccc(OC)c(/C=C(/C)[N+](=O)[O-])c1`, the growth with NCI-H23 lung was 53.8%; in the assay on HOP-62 NSCLC, 38.9%; with NCI-H460 lung, 33.1%; in the assay on A549/ATCC NSCLC, 75.8%; in the assay with K-562 leukemia it was 4.29% (active); in the assay with RXF 393 renal, -18.5% (active). Further, the growth is 110% in the assay on SF-295 CNS; 0.553% (active) with UACC-257 melanoma; 26.7% in the assay on U251 CNS; -88.6% (active) in the assay on LOX IMVI melanoma; 74.7% in the assay on SK-MEL-28 melanoma; 56.4% in the assay on SK-MEL-2 melanoma. The growth is -46.3% (active) with UO-31 renal; -19.1% (active) in the assay on TK-10 renal; 110% in the assay with A498 renal; 62.3% in the assay on HL-60(TB) leukemia; -7.63% (active) in the assay with SR leukemia; 64.4% with OVCAR-4 ovarian. In the assay with HCC-2998 colon, the growth was 106%.
`COc1ccc(/C=C(/C(=O)N2CCCC2)c2cc(OC)c(OC)c(OC)c2)cc1N`: the growth is 41.7% in the assay on NCI-H23 lung; 13.5% with NCI-H460 lung; 41.1% in the assay with A549/ATCC NSCLC; 16.1% with K-562 leukemia; 11.2% in the assay with RXF 393 renal; 17.5% in the assay with SF-295 CNS. The growth in the assay with UACC-257 melanoma is 53.8%; in the assay on U251 CNS, 31%; in the assay on LOX IMVI melanoma it was 35.3%; in the assay on SK-MEL-28 melanoma, 60.9%; in the assay with SK-MEL-2 melanoma it was 42.6%; with UO-31 renal it was 51.7%. Moreover, the growth is 75.3% in the assay on TK-10 renal; -0.924% (active) in the assay on A498 renal; -11.9% (active) with HL-60(TB) leukemia; 19.5% in the assay with SR leukemia; 46.4% in the assay with OVCAR-4 ovarian; 57.1% with BT-549 breast. Also, the growth in the assay with HCC-2998 colon is 68.5%.
